# Reference: PubChem BioAssay (NCI)
# This is part of a sample that, as a whole, favours compounds with a hit. Of some 83,000 tested, about 20% had one in any assay.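 Testing used 96-well plates and a 48-hour single-concentration exposure. Example: -40 means 40% of the starting cells died.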 Values without a mark were called inactive. Activity calls are given as the source filed them. How the source made its calls: active means growth percent below 10; inactive means the rest.
# Legend:
# Assay in all cases: NCI-60 one-dose screen, 48 h (100 = growth as untreated, 0 = no growth, -100 = all killed)
# Details in all cases: 10 µM unless noted
# [1] = test system: NCI-H23 lung
# [2] = test system: NCI-H226 lung
# [3] = test system: NCI-H322M lung
# [4] = test system: HOP-62 NSCLC
# [5] = test system: NCI-H460 lung
# [6] = test system: NCI-H522 lung
# [7] = test system: 786-0 renal
# [8] = test system: COLO 205 colon
# [9] = test system: DU-145 prostate
# [10] = test system: K-562 leukemia
# [11] = test system: MALME-3M melanoma
# [12] = test system: MDA-MB-231 breast
# [13] = test system: SF-268 CNS
# [14] = test system: SF-295 CNS
# [15] = test system: SF-539 CNS
# [16] = test system: UACC-257 melanoma
# [17] = test system: M14 melanoma
# [18] = test system: HOP-92 NSCLC
# [19] = test system: A549/ATCC NSCLC
# [20] = test system: RXF 393 renal
SMILES,growth [1],growth [2],growth [3] [%],growth [4],growth [5],growth [6],growth [7],growth [8],growth [9],growth [10],growth [11],growth [12],growth [13],growth [14],growth [15],growth [16],growth [17],growth [18] [%],growth [19] [%],growth [20] [%]
C=CC1CN2CCC1CC2C(O)c1ccnc2ccccc12 (stereo not drawn),24.4%,112%,145,121%,118%,24.2%,108%,104%,111%,231%,140%,125%,120%,121%,121%,158%,133%,,,
COC12CC3(C)C(C4=CC(=O)OC4)CCC3(O)C3CCC4=CC(=O)CCC4(CO1)C32 (stereo not drawn),99%,101%,83,,113%,14.7%,94.5%,116%,117%,106%,77.1%,110%,109%,90.6%,111%,100%,92.6%,76.8,98.8,112
OCCN=Cc1c[nH]c2ccccc12,91.6%,83.5%,102,85.1%,103%,95.2%,95.7%,112%,114%,,104%,68.6%,107%,89.9%,99.4%,110%,,,95.2,118
CC(Oc1ccc(-c2ccccc2)cc1)C(=O)O (stereo not drawn),106%,95.5%,102,,103%,99.8%,101%,102%,113%,112%,,108%,105%,102%,99.6%,99.2%,102%,,96.5,
N#CCCc1ccccc1,104%,95.4%,105,,112%,95.3%,106%,109%,119%,108%,113%,107%,106%,108%,96.2%,95%,106%,,,114
O=C(O)CNCP(=O)(O)O,107%,103%,106,109%,119%,98.2%,106%,119%,121%,101%,,117%,113%,107%,115%,107%,101%,,102,121
CC1(C)CN=C(NN=C(/C=C/c2ccc(C(F)(F)F)cc2)/C=C/c2ccc(C(F)(F)F)cc2)NC1,-43% (active),-15.1% (active),31.4,-85.5% (active),-54% (active),-76.6% (active),-90.2% (active),-91.6% (active),-13.7% (active),-37.5% (active),-58.8% (active),-83.1% (active),-34.5% (active),-70.8% (active),-78.4% (active),-45.9% (active),-71.7% (active),,,
O=C(O)C(Br)CBr (stereo not drawn),99.2%,103%,92.5,101%,102%,75.9%,96.4%,111%,106%,104%,,126%,103%,98.1%,98.5%,97.7%,90.2%,,97.6,
